Assay results reported in PubChem BioAssay (NCATS).
Results filed as inconclusive are left out. Active and inactive are the calls of the source. Unless noted, calls come from the whole dose curve; as a rule, active = well fitted curve in the direction sought with a large enough effect; inconclusive = small, poorly fitted or top-dose-only effect, or another doubt; inactive = no such curve, though single readings can be large; an effect the other way counts as inactive or inconclusive.

Columns and labels:
[1] = qHTS for differential inhibitors of proliferation of Plasmodium falciparum line Dd2 (AID 1882); settings: Potency: Plasmodium falciparum Dd2 proliferation inhibition; note: nearly all actives have a fitted effect of over 65% in size; note: potency is the fitted concentration of half-maximal effect
Method in brief: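 SYBR Green DNA fluorescence (ex 485, em 535 nm) after overnight lysis quantifies parasite growth; compound exposure lasted 72 h at 37 C on infected red cells at 2.5% hematocrit, 0.3% parasitemia (final). Artemisinin 0.29 uM and vehicle wells define normalization.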

[2] = qHTS for differential inhibitors of proliferation of Plasmodium falciparum line HB3 (AID 1886); settings: Potency: Plasmodium falciparum HB3 proliferation inhibition;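 note: parasites grown with compound for 72 h before SYBR Green readout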; note: potency is the fitted concentration of half-maximal effect
[3] = qHTS Assay for Modulators of Human Peripheral Myelin Protein 22 (PMP22) Expression/Activity (AID 1967; active = well fitted curve in the direction sought with a large enough effect in the signal ratio; the % refers to the signal ratio)
Method in brief: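 Quantitative HTS in a mouse Schwann cell line expressing dual click beetle luciferases: Pmp22 promoter (green) and control EF-alpha promoter (red). After 24h treatment, corrected green/red signal ratio gave %Activity relative to untreated cells.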

[4] = biological target: Ferritin light chain (Equus caballus) (UniProt P02791); assay: qHTS Validation Assay for Identification of Novel General Anesthetics (AID 2323); note: series mostly up to about 77 µM
Method in brief: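 Apoferritin from horse spleen (10 uM) was mixed with 1-aminoanthracene at 50% saturation in PBS, then compounds were added. After 10 min at room temperature, fluorescence was read (ex 380 nm, em 535 nm) and normalized to free-probe and complex controls.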

[5] = biological target: ATP-dependent DNA helicase Q1 (Homo sapiens) (UniProt P46063); assay: qHTS Validation Assay for Inhibitors of RecQ-Like Dna Helicase 1 (RECQ1) (AID 2353)
Method in brief: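 RECQ1T1 50 nM; forked duplex (20 bp + 30-nt ss tails) 200 nM, ATP 2 mM final; pH 8.0, 2 mM MgCl2, 2.5 ug/ml poly(dI-dC); 15 min compound preincubation; discontinuous kinetic read over 2 h at RT.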

[6] = Cytometric Cell-Based qHTS for Inhibitors of the mTORC1 Signaling Pathway in MEF (Tsc2-/-, p53-/-) Cells (AID 2660);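 note: Tsc2 and p53 null MEFs carrying empty vector with compound for 24 h; percent of cells above a phospho-rpS6 to PI ratio cutoff in each well; series mostly up to about 38 µM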
Method in brief: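 Immunofluorescence qHTS of rpS6 Ser235/236 phosphorylation: MEFs (Tsc2-/-, p53-/-) treated 24 h, 37 C, in DMEM + 10% FBS. Alexa-488 signal normalized to PI count, referenced to rapamycin (7.5 nM) and DMSO; PI cell number recorded for viability.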

[7] = High Content Imaging Cell-Based qHTS for Inhibitors of the mTORC1 Signaling Pathway in MEF (Tsc2-/-, p53-/-) Cells (AID 2666);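 note: percent of cells scored positive for phospho-rpS6 Ser235/236 immunostaining by imaging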; note: potency is the fitted concentration of half-maximal effect
Method in brief: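 MEF Tsc2-/- p53-/- (empty vector), DMEM/10% FBS; cpd 24 h 37 °C; PFA fix, Alexa-488 p-rpS6 S235/236 Ab, Hoechst; imaged; rapamycin-defined inhibition; % positive cells/well.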

[8] = High Content Imaging Cell-Based qHTS for Inhibitors of the mTORC1 Signaling Pathway in MEF Cells (AID 2667);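 note: Tsc2-/- p53-/- MEFs stably re-expressing wild-type Tsc2 exposed 24 h; series mostly up to about 38 µM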
Method in brief: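 Read-out is the share of phospho-rpS6-positive cells per well, from Hoechst-normalized Alexa-488 Ser235/236 staining imaged on IN Cell. Cells: WT Tsc2-expressing Tsc2-/-, p53-/- MEFs exposed to compound for 24 hrs.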

[9] = Cytometry Cell-Based qHTS for Inhibitors of the mTORC1 Signaling Pathway in MEF cells (AID 2668); note: potency is the fitted concentration of half-maximal effect
Method in brief: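 Pathway inhibition in WT Tsc2-rescued Tsc2-/-, p53-/- MEFs is measured as the Alexa-488 phospho-rpS6 to propidium iodide intensity ratio after 24 hrs of compound at 37 degree Celsius. PI-stained cell number gives viability.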

[10] = biological target: DNA polymerase III PolC-type (Bacillus subtilis (strain 168)) (UniProt P13267); assay: qHTS Validation Assay for the Inhibitors of DNA Replication in Gram-Positive Bacteria (AID 485295);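 note: reconstituted holoenzyme with PolC plus beta clamp SSB and primase; PicoGreen fluorescence of double-stranded DNA made on primed circular M13 template; series mostly up to about 57 µM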
Method in brief: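 Primed replication of single-stranded M13Gori by a four-protein B. subtilis holoenzyme is measured at room temperature. Double-stranded product is quantified by PicoGreen fluorescence after an EDTA stop; inhibition is scaled between DMSO and EDTA controls.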

[11] = qHTS Validation Assay to Find Inhibitors of Chronic Active B-Cell Receptor Signaling (AID 485345; active = well fitted curve in the direction sought with a large enough effect in the main read-out, with a control signal flat, not every such curve was filed as active)
Method in brief: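 TMD8 ABC-DLBCL cells stably carrying doxycycline-inducible IkappaBalpha–green luciferase fusion plus unfused red luciferase; compounds 46 uM to 3 nM, 4 h at 37C with doxycycline. Corrected green/red luminescence ratio normalized to 10 uM MG-132 and basal cell wells; curves fitted.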

[12] = Quantitative high throughput screen for delayed death inhibitors of the malarial parasite plastid, 48 hour incubation (AID 488752); note: nearly all actives have a fitted effect of over 65% in size; note: potency is the fitted concentration of half-maximal effect
Method in brief: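 First, compound was pinned into RPMI 1640 medium containing 0.5% Albumax. Next, reporter-parasite-infected erythrocytes were added to 2% hematocrit and 0.1% parasitemia. After 48 h at 37 C under 5% CO2, luciferase detection reagent was added and luminescence read.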

[13] = biological target: Thioredoxin reductase 1, cytoplasmic (Rattus norvegicus) (UniProt O89049); assay: qHTS Assay for Inhibitors of Mammalian Selenoprotein Thioredoxin Reductase 1 (TrxR1) (AID 488773); settings: Potency: inhibition; note: nearly all actives have a fitted effect of over 40% in size; note: potency is the fitted concentration of half-maximal effect
Method in brief: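 Inhibition is scored from the loss of NADPH fluorescence between first and last reads of an 8-min kinetic run. Selenite (400 uM) was the substrate, added after 15 min compound preincubation at room temperature.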

[14] = biological target: Flap endonuclease 1 (Homo sapiens) (UniProt P39748); assay: qHTS Validation Assay for the Inhibitors of Human Flap endonuclease 1 (FEN1) (AID 488816); note: potency is the fitted concentration of half-maximal effect
Method in brief: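 Enzyme reagent 10 nM; cpds pinned; 15 min RT preinc.; substrate 50 nM final; reads t=0 and 15 min; no-enzyme buffer wells as neg. control; normalized data, 4-parameter Hill fit.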

[15] = qHTS for differential inhibitors of proliferation of Plasmodium falciparum line W2 (AID 1883); settings: Potency: Plasmodium falciparum W2 proliferation inhibition;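 note: parasites grown with compound for 72 h before lysis and staining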; note: potency is the fitted concentration of half-maximal effect
[16] = biological target: RecQ-like DNA helicase BLM (Homo sapiens) (UniProt P54132); assay: qHTS Validation Assay for Inhibitors of Bloom's syndrome helicase (BLM) (AID 2364)
Method in brief: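 50 nM BLM preincubated 15 min at room temperature with compound in pH 8.0 Tris buffer containing 2.5 ug/ml poly(dI-dC); started with 200 nM TAMRA/BHQ-2 forked duplex and 2 mM ATP (final). Unwinding read as TAMRA fluorescence increase, two reads 2 h apart.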

[17] = biological target: Beta-2 adrenergic receptor (Homo sapiens) (UniProt P07550); assay: qHTS validation assay of beta-arrestin-biased ligands of beta2-adrenergic receptor (AID 485366)
Method in brief: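 Agonism was measured as beta-arrestin recruitment to recombinant beta2-AR, releasing tTA to drive luciferase. Cells were exposed for 18 hr at 37 degrees C to a series up to 46 microM. %Activity from corrected luminescence gave concentration-response curves.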

[18] = Quantitative high throughput screen for delayed death inhibitors of the malarial parasite plastid, 96 hour incubation (AID 488745); note: nearly all actives have a fitted effect of over 70% in size; note: potency is the fitted concentration of half-maximal effect
Method in brief: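 Readout is firefly luciferase luminescence from an integrated reporter in P. falciparum; lower signal marks inhibited growth. Cultures at 2% hematocrit and 0.1% parasitemia were treated with compound across two generations (96 h, 37 C, 5% CO2).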

[19] = biological target: ATP-dependent 6-phosphofructokinase (Trypanosoma brucei brucei) (UniProt O15648); assay: qHTS Validation Assay to Find Inhibitors of T. brucei phosphofructokinase (AID 485368); note: potency is the fitted concentration of half-maximal effect
Method in brief: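 ADP-Glo luminescence, two-step: residual ATP depleted, then ADP converted to ATP for luciferase. Enzyme 1.25 nM, F6P 0.5 mM, ATP 0.1 mM, pH 8.0 TEA buffer, 45 min RT. Curves fitted and classed by quality and efficacy.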

[20] = qHTS Assay for Identification of Small Molecule Inducers of Hypoxia Response (AID 2120; active = well fitted curve in the direction sought with a large enough effect in the signal ratio, with a control signal flat, not every such curve was filed as active; the % refers to the signal ratio)
Method in brief: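 Cell-based qHTS for reporter induction: hypoxia response element controlled beta-lactamase in ME-180 cells. Compounds incubated 17 h at 37 degrees C; activity from blue/green (460/530 nm) ratio, inducers ranked by AC50.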

Measured: Potency

Thioredoxin reductase 1, cytoplasmic (Rattus norvegicus), sequence (O89049 whole entry, looked up): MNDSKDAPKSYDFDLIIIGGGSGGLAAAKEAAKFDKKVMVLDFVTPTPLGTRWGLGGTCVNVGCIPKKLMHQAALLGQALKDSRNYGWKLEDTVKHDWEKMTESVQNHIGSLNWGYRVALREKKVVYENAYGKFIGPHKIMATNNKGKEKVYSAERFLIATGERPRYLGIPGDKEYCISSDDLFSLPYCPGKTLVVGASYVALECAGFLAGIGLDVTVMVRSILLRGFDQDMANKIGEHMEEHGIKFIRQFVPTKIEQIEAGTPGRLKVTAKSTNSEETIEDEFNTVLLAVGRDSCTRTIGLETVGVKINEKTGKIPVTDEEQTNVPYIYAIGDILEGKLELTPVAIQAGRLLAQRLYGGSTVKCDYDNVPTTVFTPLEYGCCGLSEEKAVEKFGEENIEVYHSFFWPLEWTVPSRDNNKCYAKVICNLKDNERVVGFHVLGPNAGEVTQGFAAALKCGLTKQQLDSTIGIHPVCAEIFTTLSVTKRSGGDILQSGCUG
ATP-dependent 6-phosphofructokinase (Trypanosoma brucei brucei), sequence (O15648 whole entry, looked up): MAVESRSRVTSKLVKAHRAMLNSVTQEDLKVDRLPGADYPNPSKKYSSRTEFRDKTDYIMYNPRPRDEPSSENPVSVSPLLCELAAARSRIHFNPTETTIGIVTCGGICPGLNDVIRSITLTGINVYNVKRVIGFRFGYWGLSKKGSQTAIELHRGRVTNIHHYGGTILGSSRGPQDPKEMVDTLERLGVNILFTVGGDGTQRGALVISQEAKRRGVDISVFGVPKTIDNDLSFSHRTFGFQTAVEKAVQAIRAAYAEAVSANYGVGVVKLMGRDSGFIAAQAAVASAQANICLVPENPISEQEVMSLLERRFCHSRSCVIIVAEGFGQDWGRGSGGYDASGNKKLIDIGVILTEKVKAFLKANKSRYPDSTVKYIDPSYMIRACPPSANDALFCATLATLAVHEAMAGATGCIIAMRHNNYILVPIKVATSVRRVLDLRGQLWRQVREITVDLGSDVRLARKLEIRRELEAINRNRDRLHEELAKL
Beta-2 adrenergic receptor (Homo sapiens), sequence (P07550 whole entry, looked up): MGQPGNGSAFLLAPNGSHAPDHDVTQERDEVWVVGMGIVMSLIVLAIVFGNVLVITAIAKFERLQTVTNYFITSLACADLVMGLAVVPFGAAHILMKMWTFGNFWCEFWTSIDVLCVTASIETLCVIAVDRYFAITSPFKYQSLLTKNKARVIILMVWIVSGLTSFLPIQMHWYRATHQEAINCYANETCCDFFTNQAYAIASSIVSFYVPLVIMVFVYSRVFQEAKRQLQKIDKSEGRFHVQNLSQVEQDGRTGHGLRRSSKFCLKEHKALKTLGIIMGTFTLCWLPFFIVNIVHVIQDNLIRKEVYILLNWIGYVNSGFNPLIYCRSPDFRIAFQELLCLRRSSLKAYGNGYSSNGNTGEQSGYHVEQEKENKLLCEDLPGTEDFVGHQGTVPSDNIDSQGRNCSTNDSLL
RecQ-like DNA helicase BLM (Homo sapiens), sequence (P54132 whole entry, looked up): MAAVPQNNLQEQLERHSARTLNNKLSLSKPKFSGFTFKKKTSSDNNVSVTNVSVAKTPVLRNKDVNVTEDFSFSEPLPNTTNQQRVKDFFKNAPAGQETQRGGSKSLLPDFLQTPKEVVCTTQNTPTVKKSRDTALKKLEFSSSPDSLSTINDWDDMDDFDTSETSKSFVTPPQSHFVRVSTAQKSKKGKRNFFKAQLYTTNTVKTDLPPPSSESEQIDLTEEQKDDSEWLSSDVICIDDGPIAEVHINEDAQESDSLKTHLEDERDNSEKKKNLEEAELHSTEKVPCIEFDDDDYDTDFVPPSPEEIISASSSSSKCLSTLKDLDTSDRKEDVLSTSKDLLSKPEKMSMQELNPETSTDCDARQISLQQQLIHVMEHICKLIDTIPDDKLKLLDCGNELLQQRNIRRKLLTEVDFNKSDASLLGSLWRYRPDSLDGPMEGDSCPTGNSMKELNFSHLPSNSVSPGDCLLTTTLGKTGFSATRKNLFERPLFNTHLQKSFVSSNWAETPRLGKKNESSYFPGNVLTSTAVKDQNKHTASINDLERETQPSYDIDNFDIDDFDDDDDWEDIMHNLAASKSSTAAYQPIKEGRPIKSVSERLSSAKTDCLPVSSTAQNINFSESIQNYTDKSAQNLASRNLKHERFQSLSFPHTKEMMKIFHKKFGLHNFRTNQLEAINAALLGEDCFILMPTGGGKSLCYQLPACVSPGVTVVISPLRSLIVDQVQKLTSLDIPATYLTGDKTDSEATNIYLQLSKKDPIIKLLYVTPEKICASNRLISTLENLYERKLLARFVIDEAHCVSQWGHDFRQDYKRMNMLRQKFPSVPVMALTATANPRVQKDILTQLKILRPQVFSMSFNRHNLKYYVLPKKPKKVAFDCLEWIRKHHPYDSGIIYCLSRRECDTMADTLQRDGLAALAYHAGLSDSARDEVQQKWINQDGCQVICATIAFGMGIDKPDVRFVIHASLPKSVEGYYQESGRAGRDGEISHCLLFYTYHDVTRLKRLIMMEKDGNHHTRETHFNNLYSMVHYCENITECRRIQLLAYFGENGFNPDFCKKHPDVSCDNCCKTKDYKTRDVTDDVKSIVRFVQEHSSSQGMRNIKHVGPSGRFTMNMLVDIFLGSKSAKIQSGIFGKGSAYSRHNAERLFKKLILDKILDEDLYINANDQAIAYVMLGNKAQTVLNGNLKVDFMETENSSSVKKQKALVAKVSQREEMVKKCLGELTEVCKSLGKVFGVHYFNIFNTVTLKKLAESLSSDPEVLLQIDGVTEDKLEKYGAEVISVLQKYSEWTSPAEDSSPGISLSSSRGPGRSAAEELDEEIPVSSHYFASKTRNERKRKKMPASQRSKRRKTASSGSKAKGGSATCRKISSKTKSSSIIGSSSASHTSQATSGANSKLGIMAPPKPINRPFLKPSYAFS
Ferritin light chain (Equus caballus), sequence (P02791 2-175 limits assumed): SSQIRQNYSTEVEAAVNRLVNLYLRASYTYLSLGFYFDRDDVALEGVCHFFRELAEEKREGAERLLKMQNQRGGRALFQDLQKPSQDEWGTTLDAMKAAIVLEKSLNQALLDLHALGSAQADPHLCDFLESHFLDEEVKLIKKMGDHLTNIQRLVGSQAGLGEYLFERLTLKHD
ATP-dependent DNA helicase Q1 (Homo sapiens), sequence (P46063 whole entry, looked up): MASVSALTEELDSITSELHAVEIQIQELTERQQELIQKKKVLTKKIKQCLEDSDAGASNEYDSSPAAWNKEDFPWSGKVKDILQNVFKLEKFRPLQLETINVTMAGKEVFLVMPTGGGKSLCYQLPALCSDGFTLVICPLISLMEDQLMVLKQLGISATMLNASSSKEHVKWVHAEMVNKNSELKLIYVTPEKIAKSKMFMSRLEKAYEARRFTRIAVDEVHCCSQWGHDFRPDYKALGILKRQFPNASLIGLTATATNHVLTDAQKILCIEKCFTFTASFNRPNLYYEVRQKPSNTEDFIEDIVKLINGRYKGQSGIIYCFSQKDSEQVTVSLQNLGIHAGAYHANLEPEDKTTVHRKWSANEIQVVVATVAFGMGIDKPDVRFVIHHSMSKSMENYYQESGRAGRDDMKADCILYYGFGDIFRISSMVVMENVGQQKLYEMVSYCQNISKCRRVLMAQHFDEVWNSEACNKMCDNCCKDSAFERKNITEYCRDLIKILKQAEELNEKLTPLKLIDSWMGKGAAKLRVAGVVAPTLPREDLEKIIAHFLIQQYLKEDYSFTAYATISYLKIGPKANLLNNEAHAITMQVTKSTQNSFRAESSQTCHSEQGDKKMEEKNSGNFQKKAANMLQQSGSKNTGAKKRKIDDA
Flap endonuclease 1 (Homo sapiens), sequence (P39748 whole entry, looked up): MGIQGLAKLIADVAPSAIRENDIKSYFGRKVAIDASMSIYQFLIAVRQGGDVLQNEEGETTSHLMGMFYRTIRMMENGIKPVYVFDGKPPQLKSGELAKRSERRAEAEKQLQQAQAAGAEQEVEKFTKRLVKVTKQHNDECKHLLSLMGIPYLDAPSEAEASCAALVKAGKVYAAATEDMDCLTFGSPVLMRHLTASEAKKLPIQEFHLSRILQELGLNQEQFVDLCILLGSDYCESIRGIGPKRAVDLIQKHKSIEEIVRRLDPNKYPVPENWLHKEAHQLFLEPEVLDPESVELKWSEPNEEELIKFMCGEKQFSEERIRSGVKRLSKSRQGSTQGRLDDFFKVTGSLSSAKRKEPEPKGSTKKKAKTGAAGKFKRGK

CC(C)NCC(O)c1ccc(NS(C)(=O)=O)cc1 (stereo not drawn)
not listed: [15] | [16] | [17] | [18] | [19] | [20]
inactive: all other assays above

O=C(O)C1CCCN(CCC=C(c2ccccc2)c2ccccc2)C1 (stereo not drawn)
not listed: [19] | [20]
inactive: all other assays above

CCN(CC)CC#CCOC(=O)C(O)(c1ccccc1)C1CCCCC1 (stereo not drawn)
active: [1] 8.91 µM | [15] 2.24 µM | [2] 8.91 µM
not listed: [3] | [4] | [12] | [20]
inactive: all other assays above

Nc1nc(N)c2nc(CNc3ccc(C(=O)NC(CCC(=O)O)C(=O)O)cc3)cnc2n1 (stereo not drawn)
not listed: [4] | [16] | [19] | [20]
inactive: all other assays above

N=C(N)c1ccc(OCCCCCOc2ccc(C(=N)N)cc2)cc1
inactive: [20]

CCN(CC)CCn1c(=O)c(Cc2ccc(OC)cc2)nc2ccccc21
inactive: [6] | [7] | [8] | [9] | [10] | [17] | [19] | [13]

N[C@@H](Cc1ccc(O)c(O)c1)C(=O)O
inactive: [6] | [7] | [8] | [9] | [10] | [11] | [17]
active: [19] 23.9 µM | [13] 29.9 µM | [14] 3.77 µM

CC1CC2C3CCC4=CC(=O)C=C[C@]4(C)[C@@]3(F)[C@@H](O)C[C@]2(C)[C@@]1(O)C(=O)CO (stereo partly drawn)
inactive: [6] | [7] | [8] | [9] | [10] | [17] | [13] | [14]

O=C(O)c1cc(=O)[nH]c(=O)[nH]1
inactive: [20]

COc1ccc2cc3[n+](cc2c1OC)CCc1cc2c(cc1-3)OCO2
inactive: [20]

Cc1ccnc2c1NC(=O)c1cccnc1N2C1CC1
inactive: [20]

Cc1noc(NS(=O)(=O)c2ccc(N)cc2)c1C
inactive: [20]

CC(=O)[C@H]1CC[C@H]2[C@@H]3CCC4=CC(=O)CC[C@]4(C)[C@H]3CC[C@]12C
not listed: [1] | [2] | [3] | [4] | [11] | [15] | [18] | [20]
inactive: all other assays above

CC(C)(C)NC(=O)[C@H]1CC[C@H]2[C@@H]3CC[C@H]4NC(=O)C=C[C@]4(C)[C@H]3CC[C@]12C
inactive: [1] | [4] | [5] | [18] | [12]
active: [15] 10 µM

CCCCS(=N)(=O)CCC(N)C(=O)O (stereo not drawn)
active: [12] 2.08 µM
not listed: [15] | [20]
inactive: all other assays above

NC(=O)c1ccc2[nH]ccc2c1
inactive: [6] | [7] | [8] | [9] | [10] | [11] | [17] | [13] | [14]

OCc1ccc(-c2nn(Cc3ccccc3)c3ccccc23)o1
active: [15] 8.91 µM
not listed: [1] | [2] | [3] | [11] | [13] | [16] | [19] | [20]
inactive: all other assays above

COc1cc2nc(N3CCCN(C)CC3)nc(NC3CCN(Cc4ccccc4)CC3)c2cc1OC
inactive: [10] | [17] | [13]
active: [7] 2.61 µM | [9] 6.56 µM

COc1cc2ncnc(Nc3cccc(Cl)c3)c2cc1OC
active: [15] 7.94 µM | [2] 10 µM | [18] 3.29 µM | [12] 2.62 µM
not listed: [1] | [3] | [11] | [16] | [19] | [20]
inactive: all other assays above

NC(=O)c1cccc(N)c1
not listed: [3] | [19] | [20]
inactive: all other assays above

CCN1CCCC1CNC(=O)c1cc(S(N)(=O)=O)ccc1OC (stereo not drawn)
not listed: [16] | [19] | [20]
inactive: all other assays above

NC(N)=NC(N)=NCCc1ccccc1
inactive: [20]

CC1=C(C(=O)O)N2C(=O)[C@@H](NC(=O)C(N)c3ccccc3)[C@H]2SC1 (stereo partly drawn)
not listed: [6] | [16] | [19] | [20]
inactive: all other assays above

Cc1ccc(S(=O)(=O)N[C@@H](Cc2ccccc2)C(=O)CCl)cc1
active: [15] 11.2 µM | [13] 21.2 µM
inactive: [2] | [4] | [5] | [10] | [17] | [18] | [12] | [14]

CC(=O)Oc1ccccc1C(=O)Nc1ncc([N+](=O)[O-])s1
inactive: [20]
